Results as given in PubChem BioAssay (NCATS).
Results filed as inconclusive are left out. The source made the active and inactive calls. Unless noted, calls follow the shape of the dose curve; as a rule, active = well fitted curve in either direction with a large enough effect (not every such curve was filed as active); inconclusive = small, poorly fitted or top-dose-only effect, or another doubt; inactive = flat fitted curve, though single readings scatter.

Legend:
[1] = biological target: Lysosomal acid glucosylceramidase (Homo sapiens) (UniProt P04062); assay: Glucocerebrosidase-p2 (AID 348; in the data active = potency below about 10 µM; also: potency is read from the fitted curve at half-maximal effect); details: purified GBA, blue fluorogenic substrate, 40 min
In short: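 Normal human glucocerebrosidase (0.2 nM) with blue fluorogenic substrate (80 uM final) in citrate/phosphate pH 5.9 with 10mM sodium taurocholate, 0.01% tween-20; 40 min RT, NaOH/glycine stop; fluorescence Ex 365/Em 440; AC50 from a titration from 0.6 nM upwards.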

[2] = AP1 Signaling Pathway (AID 357); details: ME-180 AP-1-bla reporter, EGF-induced, beta-lactamase ratio, 5 h; at 7.69 µM (top of the series) unless noted;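 also: ME-180 reporter cells stimulated with EGF at its EC50 level; % is scaled to controls: 0 for no effect and ±100 for the full control effect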
In short: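 Beta-lactamase reporter under AP-1 response element, ME-180 background. Stimulus: EC50 EGF. Compound exposure 5 h, 37 °C. Detection: CCF4, 2.5 h RT, 460/530 nm. Values: AC50 from titration.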

[3] = biological target: Cytochrome P450 1A2 (Homo sapiens) (UniProt P05177); assay: p450-cyp1a2 (AID 410; calls by dose curve; also: potency is read from the fitted curve at half-maximal effect;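 as to activity change, negative = inhibition: -100% = full effect of reference inhibitor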); details: recombinant CYP1A2, luciferin-ME demethylation, luminescence; series mostly up to 57 µM
In short: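 Read-out is luminescence from luciferin produced by CYP1A2 demethylation of Luciferin-ME (100uM, at Km). Detection reagent stopped the 60 min NADPH-dependent reaction; signals were normalized to 57 uM furafylline.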

[4] = Stat Signaling Pathway (AID 446); details: ME-180 SIE beta-lactamase reporter, IL-6 stimulated, 5 h; at 7.69 µM (top of the series) unless noted;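 also: ME-180 cervical cancer cells given 40 pM IL-6 alongside compound; SIE-controlled beta-lactamase reporter measured as 460/530 nm FRET emission ratio; % is scaled to controls: 0 for no effect and ±100 for the full control effect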
In short: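 Compound effects on IL-6-induced STAT reporter activity were measured in ME-180 cells. After overnight culture, cells were co-treated with 40 pM IL-6 for 5 hrs before beta-lactamase substrate loading at room temperature.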

[5] = biological target: Glucocorticoid receptor (Homo sapiens) (UniProt P04150); assay: GR-EFC Redistribution (AID 451; calls by dose curve; also: potency is read from the fitted curve at half-maximal effect); details: CHO-K1 GR-EFC translocation, beta-gal luminescence, 2 h
In short: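 CHO-K1 cells stably expressing nuclear-localized β-gal enzyme acceptor and GR fused C-terminally to the enzyme donor fragment; ligand-driven nuclear translocation restores β-gal by complementation. Compounds titrated up to 46 uM final, 2 h at 37 °C; luminescence read.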

[6] = biological target: Mitogen-activated protein kinase 10 (Mus musculus) (UniProt Q61831); assay: JNK3 AlphaScreen Assay (AID 530); details: JNK3 lysate, c-Jun phosphorylation; series mostly up to 57.1 µM;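 also: kinase came from lysate of stimulated human HepG2 cells; signal reports phosphorylation of biotinylated GST-cJun 1-79 at Ser73 with 10 µM ATP; % is scaled to controls: 0 for no effect and ±100 for the full control effect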
In short: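 Biotinylated GST-cJun(1-79) served as substrate for JNK3 in HepG2 lysates stimulated with IL-1beta and TNF-alpha. ATP was 10 uM final, pH 7.6. Ser73 phosphorylation was quantified by AlphaScreen (680 nm excitation).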

[7] = biological target: 3',5'-cyclic-AMP phosphodiesterase 4B (Homo sapiens) (UniProt Q07343); assay: qHTS Assay for Inhibitors of PDE-IV (AID 607; active = well fitted activation curve with a large enough effect in the main read-out, with a control signal flat, not every such curve was filed as active; also: % of control where 0% means no effect); details: HEK293 ACTOne CNG channel cells, membrane potential fluorescence; series mostly up to 22.9 µM
In short: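 ACTOne HEK293 cells carry a modified cAMP-gated CNG channel and express endogenous PDE4; plated 1000 cells/well, compounds up to 22.9 uM final. Membrane-potential dye fluorescence (ex 535/em 590) was read; parental cells received 10 uM forskolin + 100 uM RO 20-1724.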

[8] = biological target: Cytochrome P450 3A4 (Homo sapiens) (UniProt P08684); assay: qHTS Assay for Activators of Cytochrome P450 3A4 (AID 885; active = well fitted curve in the direction sought with a large enough effect; an effect the other way counts as inactive or inconclusive; also: nearly all actives have a fitted effect of over 65% in size); details: recombinant CYP3A4, Luciferin-PPXE luminescence, 60 min; series mostly up to 57.1 µM
In short: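 CYP3A4 activity: Luciferin-PPXE O-dealkylation, 25uM substrate, 200mM KPO4, RT throughout. Read-out is luciferase luminescence; higher values reflect activation.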

[9] = qHTS Assay for Identification of Small Molecule Agonists for Hypoxia Response Element Signaling Pathway (AID 914; active = well fitted activation curve with a large enough effect in the signal ratio, with a control signal flat, not every such curve was filed as active; the % refers to the signal ratio; also: % of control where 0% means no effect); details: ME-180 (cervical carcinoma) HRE-bla reporter, beta-lactamase ratio, CoCl2, 17 h; activation: hits give high values
In short: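 AC50 values come from titration-series %Activity, taken as the 460/530nm ratio of CCF4 fluorescence (excitation 405nm). CellSensor HRE-bla ME-180 cells were treated 17 hours at 37 C with compound plus an EC50 level of CoCl2.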

[10] = Primary qHTS for small molecule stabilizers of the endoplasmic reticulum resident proteome: Secreted ER Calcium Modulated Protein (SERCaMP) assay (AID 1508630; active = well fitted curve in the direction sought with a large enough effect; an effect the other way counts as inactive or inconclusive; also: % is scaled to controls: 0 for no effect and ±100 for the full control effect); details: SH-SY5Y GLuc-SERCaMP (Gaussia luciferase released on ER calcium loss) secretion, thapsigargin, luminescence; series mostly up to 38.4 µM
In short: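 The SH-SY5Y reporter protocol was run at 3 concentrations up to 38.3 uM (primary) or 11 concentrations (follow-up): 16 h compound, 100 nM thapsigargin for 4 h, then extracellular luciferase luminescence.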

[11] = NFAT Signaling Pathway (AID 444); details: Jurkat NFAT-bla M1, carbachol, beta-lactamase ratio, 5 h; at 7.69 µM (top of the series) unless noted
In short: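 Jurkat cells carrying an NFAT-driven β-lactamase reporter and co-transfected muscarinic M1 receptor were treated with compound plus carbachol (1 uM final, an EC50 level) for 5 h at 37 °C. CCF4 loading followed for 1 h at RT; 460/530 nm ratio gave %activity.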

[12] = biological target: Glucocorticoid receptor (Homo sapiens) (UniProt P04150); assay: GR-GFP Redistribution (AID 450;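 active = compounds whose dose series gives a full or clear partial fitted curve of increased nuclear translocation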; also: potency is read from the fitted curve at half-maximal effect); details: U2OS GR-GFP nuclear translocation, laser cytometry, 2 h
[13] = biological target: Cytochrome P450 2C9 (Homo sapiens) (UniProt P11712); assay: qHTS Assay for Inhibitors and Substrates of Cytochrome P450 2C9 (AID 883; active = well fitted curve in the direction sought with a large enough effect; an effect the other way counts as inactive or inconclusive; also: % is scaled to controls: 0 for no effect and ±100 for the full control effect; nearly all actives have a fitted effect of over 60% in size); details: recombinant CYP2C9, luciferin-H luminescence, 60 min; series mostly up to 57.1 µM
In short: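 CYP2C9 deoxyluciferin hydroxylation, 37C, 60 min with NADPH regeneration; 10nM enzyme, 100uM Luciferin-H (KM). Glo detection reagent stopped reaction; luminescence normalized to sulphaphenazole (57uM) full inhibition.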

[14] = biological target: Cytochrome P450 2D6 (Homo sapiens) (UniProt P10635); assay: qHTS Assay for Inhibitors and Substrates of Cytochrome P450 2D6 (AID 891; active = well fitted curve in the direction sought with a large enough effect; an effect the other way counts as inactive or inconclusive; also: nearly all actives have a fitted effect of over 60% in size; also: potency is read from the fitted curve at half-maximal effect); details: recombinant CYP2D6, luciferin-ME EGE luminescence; series mostly up to 57.1 µM
In short: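 Luminescent read-out of luciferin formed by 5 nM human CYP2D6 demethylating 30 uM Luciferin-ME EGE (Km level) over 60 min at room temperature after NADPH regeneration addition. Data normalized to full inhibition by 1.43 uM quinidine.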

[15] = biological target: Cytochrome P450 2C19 (Homo sapiens) (UniProt P33261); assay: qHTS Assay for Inhibitors and Substrates of Cytochrome P450 2C19 (AID 899; active = well fitted curve in the direction sought with a large enough effect; an effect the other way counts as inactive or inconclusive; also: % is scaled to controls: 0 for no effect and ±100 for the full control effect; nearly all actives have a fitted effect of over 60% in size); details: recombinant CYP2C19, luciferin-H EGE luminescence; series mostly up to 57.1 µM
In short: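 In 50mM KPO4, the reaction held 5nM enzyme and KM-level (10uM) Luciferin-H EGE; it ran 60 min at 37C after NADPH regeneration and a 10 min compound preincubation. Luminescence values were scaled to 57uM ketoconazole as complete inhibition.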

[16] = Confirmation and Secondary Assay for Modulators of Hemoglobin Beta Chain Splicing at IVS2 705 locus (AID 930; active = well fitted curve in the direction sought with a large enough effect; an effect the other way counts as inactive or inconclusive;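 also: HeLa cells stably expressing the EGFP-705 splicing reporter; % of control where 0% means no effect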); details: HeLa EGFP-705 splicing reporter, GFP fluorescence, 48 h; series mostly up to 38.3 µM
In short: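 Restored EGFP fluorescence after 2-day compound exposure reports splicing correction in IVS2-705 EGFP reporter HeLa cells; positive control was 500 nM splice-blocking PNA oligo. Signal measured as well total peak GFP intensity (488 nm excitation).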

Chain of Lysosomal acid glucosylceramidase (Homo sapiens) (P04062 whole entry, looked up): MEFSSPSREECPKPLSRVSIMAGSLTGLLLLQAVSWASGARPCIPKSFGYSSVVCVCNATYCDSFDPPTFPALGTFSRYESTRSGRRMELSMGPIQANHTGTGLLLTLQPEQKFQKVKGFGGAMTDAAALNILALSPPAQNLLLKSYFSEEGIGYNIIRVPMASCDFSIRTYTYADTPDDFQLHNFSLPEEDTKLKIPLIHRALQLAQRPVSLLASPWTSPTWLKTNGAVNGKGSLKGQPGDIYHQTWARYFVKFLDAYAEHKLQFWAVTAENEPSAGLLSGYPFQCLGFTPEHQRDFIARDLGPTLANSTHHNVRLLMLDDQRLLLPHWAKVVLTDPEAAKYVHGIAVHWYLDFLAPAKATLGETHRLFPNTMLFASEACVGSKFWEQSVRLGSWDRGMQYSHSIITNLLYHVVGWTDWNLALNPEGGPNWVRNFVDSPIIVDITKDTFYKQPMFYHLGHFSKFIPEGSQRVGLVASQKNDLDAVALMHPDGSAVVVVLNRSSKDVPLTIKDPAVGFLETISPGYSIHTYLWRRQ
Chain of Glucocorticoid receptor (Homo sapiens) (P04150 whole entry, looked up, the tested form may be a part): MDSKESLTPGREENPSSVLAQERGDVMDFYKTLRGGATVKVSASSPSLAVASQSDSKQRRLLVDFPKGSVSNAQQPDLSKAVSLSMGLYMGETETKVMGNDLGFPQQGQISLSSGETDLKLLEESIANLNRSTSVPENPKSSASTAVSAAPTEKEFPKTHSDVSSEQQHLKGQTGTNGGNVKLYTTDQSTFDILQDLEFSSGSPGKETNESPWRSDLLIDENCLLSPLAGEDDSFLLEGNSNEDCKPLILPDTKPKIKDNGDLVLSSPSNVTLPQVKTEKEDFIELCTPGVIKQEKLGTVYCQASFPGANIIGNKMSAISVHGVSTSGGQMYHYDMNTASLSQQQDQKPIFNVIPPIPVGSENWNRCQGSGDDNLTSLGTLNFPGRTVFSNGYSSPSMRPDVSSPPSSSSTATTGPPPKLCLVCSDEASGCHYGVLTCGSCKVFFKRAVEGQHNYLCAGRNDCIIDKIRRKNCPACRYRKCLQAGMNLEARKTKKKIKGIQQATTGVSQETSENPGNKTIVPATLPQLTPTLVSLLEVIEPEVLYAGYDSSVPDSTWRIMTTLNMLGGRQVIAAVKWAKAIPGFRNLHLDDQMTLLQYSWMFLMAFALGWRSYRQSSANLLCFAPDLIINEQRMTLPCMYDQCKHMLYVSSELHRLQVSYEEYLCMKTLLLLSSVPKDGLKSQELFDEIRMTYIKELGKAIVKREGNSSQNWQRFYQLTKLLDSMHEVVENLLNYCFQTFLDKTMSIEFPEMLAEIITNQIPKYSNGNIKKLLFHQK
Chain of Cytochrome P450 1A2 (Homo sapiens) (P05177 whole entry, looked up): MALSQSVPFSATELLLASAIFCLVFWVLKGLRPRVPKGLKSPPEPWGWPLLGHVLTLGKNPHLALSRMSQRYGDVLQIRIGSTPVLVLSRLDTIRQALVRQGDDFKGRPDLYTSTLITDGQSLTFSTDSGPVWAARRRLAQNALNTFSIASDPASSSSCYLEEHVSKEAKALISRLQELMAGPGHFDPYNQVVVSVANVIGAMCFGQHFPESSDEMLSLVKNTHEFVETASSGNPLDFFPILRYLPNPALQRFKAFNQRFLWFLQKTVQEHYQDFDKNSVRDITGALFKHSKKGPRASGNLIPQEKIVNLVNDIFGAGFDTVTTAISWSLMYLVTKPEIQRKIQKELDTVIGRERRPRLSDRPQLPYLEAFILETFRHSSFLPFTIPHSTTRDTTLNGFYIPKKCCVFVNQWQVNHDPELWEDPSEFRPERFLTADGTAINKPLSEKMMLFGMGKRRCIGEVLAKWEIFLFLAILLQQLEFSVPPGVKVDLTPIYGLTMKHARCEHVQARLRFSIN
Chain of 3',5'-cyclic-AMP phosphodiesterase 4B (Homo sapiens) (Q07343 whole entry, looked up): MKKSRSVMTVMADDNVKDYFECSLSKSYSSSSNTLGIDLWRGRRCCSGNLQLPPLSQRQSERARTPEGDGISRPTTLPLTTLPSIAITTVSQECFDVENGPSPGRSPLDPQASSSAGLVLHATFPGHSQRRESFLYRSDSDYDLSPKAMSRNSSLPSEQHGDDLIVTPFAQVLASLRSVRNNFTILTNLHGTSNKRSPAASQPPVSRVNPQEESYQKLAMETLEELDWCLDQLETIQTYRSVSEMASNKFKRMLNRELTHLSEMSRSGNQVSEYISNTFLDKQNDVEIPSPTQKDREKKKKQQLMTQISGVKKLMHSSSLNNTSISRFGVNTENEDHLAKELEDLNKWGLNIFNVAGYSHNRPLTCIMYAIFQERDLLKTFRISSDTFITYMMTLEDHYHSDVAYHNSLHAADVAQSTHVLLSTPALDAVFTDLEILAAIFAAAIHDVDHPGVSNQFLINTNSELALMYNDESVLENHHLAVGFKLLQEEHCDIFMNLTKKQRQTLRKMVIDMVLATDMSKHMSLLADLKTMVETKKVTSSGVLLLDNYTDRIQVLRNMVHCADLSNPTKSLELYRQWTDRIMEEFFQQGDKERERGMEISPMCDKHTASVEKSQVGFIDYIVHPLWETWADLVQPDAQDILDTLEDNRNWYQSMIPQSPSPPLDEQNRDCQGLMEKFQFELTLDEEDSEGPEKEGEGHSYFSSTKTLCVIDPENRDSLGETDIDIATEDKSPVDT
Chain of Cytochrome P450 3A4 (Homo sapiens) (P08684 whole entry, looked up): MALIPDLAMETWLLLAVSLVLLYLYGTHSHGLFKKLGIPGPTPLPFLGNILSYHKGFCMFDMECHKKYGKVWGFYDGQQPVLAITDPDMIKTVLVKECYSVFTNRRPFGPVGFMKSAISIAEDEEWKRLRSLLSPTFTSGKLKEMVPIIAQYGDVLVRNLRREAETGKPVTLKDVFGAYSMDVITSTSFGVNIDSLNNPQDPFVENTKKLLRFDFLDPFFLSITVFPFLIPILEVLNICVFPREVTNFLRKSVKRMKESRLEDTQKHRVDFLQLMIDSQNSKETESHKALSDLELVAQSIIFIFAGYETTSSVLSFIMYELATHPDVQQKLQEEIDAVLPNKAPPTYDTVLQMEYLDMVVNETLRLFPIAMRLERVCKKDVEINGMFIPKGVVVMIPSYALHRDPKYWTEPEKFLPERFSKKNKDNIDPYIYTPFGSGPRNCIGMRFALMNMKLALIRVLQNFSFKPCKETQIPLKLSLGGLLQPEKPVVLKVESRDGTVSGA
Chain of Cytochrome P450 2D6 (Homo sapiens) (P10635 whole entry, looked up): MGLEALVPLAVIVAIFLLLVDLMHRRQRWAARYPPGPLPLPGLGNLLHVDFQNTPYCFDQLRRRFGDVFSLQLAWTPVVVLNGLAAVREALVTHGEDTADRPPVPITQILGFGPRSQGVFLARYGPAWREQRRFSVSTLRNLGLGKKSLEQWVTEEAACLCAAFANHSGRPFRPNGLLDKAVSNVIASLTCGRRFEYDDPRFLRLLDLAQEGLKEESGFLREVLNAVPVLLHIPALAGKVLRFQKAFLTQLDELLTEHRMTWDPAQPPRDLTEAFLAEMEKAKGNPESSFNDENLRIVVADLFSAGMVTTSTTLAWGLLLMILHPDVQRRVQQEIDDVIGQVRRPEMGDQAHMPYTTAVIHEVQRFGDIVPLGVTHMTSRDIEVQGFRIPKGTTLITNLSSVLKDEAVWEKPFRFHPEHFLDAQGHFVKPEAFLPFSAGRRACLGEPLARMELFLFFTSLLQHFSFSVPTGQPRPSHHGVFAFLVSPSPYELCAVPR
Chain of Cytochrome P450 2C9 (Homo sapiens) (P11712 whole entry, looked up): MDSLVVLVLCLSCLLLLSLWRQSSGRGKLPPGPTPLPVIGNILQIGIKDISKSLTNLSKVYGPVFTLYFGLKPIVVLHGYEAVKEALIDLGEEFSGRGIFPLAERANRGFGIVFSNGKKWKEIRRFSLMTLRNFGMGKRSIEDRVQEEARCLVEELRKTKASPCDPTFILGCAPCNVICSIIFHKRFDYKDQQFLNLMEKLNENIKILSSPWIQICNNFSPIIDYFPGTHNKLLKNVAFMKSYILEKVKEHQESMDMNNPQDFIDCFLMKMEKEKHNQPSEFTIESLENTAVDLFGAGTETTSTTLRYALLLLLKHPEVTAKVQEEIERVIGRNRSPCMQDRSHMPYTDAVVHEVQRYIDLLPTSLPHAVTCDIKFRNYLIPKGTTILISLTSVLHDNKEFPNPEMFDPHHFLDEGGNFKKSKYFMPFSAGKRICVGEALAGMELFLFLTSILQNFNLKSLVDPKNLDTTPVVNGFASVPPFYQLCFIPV
Chain of Cytochrome P450 2C19 (Homo sapiens) (P33261 whole entry, looked up): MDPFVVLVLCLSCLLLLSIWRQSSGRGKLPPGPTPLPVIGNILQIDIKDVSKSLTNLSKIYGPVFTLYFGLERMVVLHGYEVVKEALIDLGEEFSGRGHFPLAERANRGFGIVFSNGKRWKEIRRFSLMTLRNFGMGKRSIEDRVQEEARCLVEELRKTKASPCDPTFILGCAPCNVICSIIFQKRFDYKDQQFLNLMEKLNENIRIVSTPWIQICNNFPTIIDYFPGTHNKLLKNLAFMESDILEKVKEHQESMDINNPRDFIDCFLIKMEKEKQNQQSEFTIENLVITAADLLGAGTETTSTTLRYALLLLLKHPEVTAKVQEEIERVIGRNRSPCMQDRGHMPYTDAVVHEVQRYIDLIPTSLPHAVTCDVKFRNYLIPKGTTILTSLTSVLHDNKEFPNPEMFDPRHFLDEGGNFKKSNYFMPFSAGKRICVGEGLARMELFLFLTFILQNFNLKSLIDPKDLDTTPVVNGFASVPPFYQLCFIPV

O=C(c1ccco1)N1CCC2(CCCN(Cc3ccccc3)C2)CC1
inactive: Potency [1] > 11.4 µM | activity change, negative = inhibition [2] -8.21% | Potency [3] | activity, negative = inhibition [4] 10.9% | Potency [5] > 46 µM | Potency [6] | Potency [7] | Potency [8] | activation [9] 3.78% | outcome [10]

COc1ccc(Oc2ncc3nc(C)c(=O)n(CCc4ccccc4)c3n2)cc1
inactive: Potency [1] > 11.4 µM | activity change, negative = inhibition [2] 18.2% | activity change, negative = inhibition [11] 0.509% | activity, negative = inhibition [4] 2.93% | Potency [12] > 9.22 µM | Potency [5] > 46 µM | Potency [6] | outcome [10]

O=C(c1ccco1)N1CCC2(CCCN(c3ccncc3)C2)CC1
inactive: Potency [1] > 11.4 µM | activity change, negative = inhibition [2] -2.46% | Potency [3] | activity, negative = inhibition [4] 3.15% | Potency [5] > 46 µM | Potency [6] | Potency [7] | Potency [13] | Potency [14] | Potency [15] | outcome [10]

CC(=O)N1CCC[C@@]2(CCN(c3ccccc3)C2)C1
inactive: Potency [1] > 11.4 µM | activity change, negative = inhibition [2] -11% | Potency [3] | activity, negative = inhibition [4] -6.46% | Potency [5] > 46 µM | Potency [6] | Potency [7] | Potency [8] | outcome [10]

O=C(Nc1ccccc1)N1CC2(CCN(C(=O)c3cc(C(F)(F)F)cc(C(F)(F)F)c3)CC2)C1
inactive: Potency [1] > 11.4 µM | activity change, negative = inhibition [2] 12.7% | Potency [3] | Potency [5] > 46 µM | Potency [6] | Potency [7] | Potency [13] | outcome [10]

CN(C)c1ccc(-c2nc(NC3CCNCC3)c3ccccc3n2)cc1
inactive: activity change, negative = inhibition [2] 4.91% | Potency [12] > 46 µM | Potency [5] > 46 µM | Potency [6] | Potency [7] | Potency [8] | outcome [16] | outcome [10]
active: Potency [1] 7.09 µM | Potency [3] 15.8 µM

COc1cccc(Cn2c(=O)c(C)nc3cnc(Oc4ccccc4)nc32)c1
inactive: Potency [1] > 11.4 µM | activity change, negative = inhibition [2] -12.2% | activity change, negative = inhibition [11] -3.17% | activity, negative = inhibition [4] -2.47% | Potency [12] > 9.22 µM | Potency [5] > 46 µM | Potency [6] | outcome [10]

O=C(c1cnccn1)N1CCC2(CCCN(Cc3nccs3)C2)CC1
inactive: Potency [1] > 11.4 µM | activity change, negative = inhibition [2] -20.7% | activity, negative = inhibition [4] -4.76% | Potency [5] > 46 µM | Potency [6] | Potency [7] | Potency [8] | outcome [10]
active: Potency [3] 15.8 µM | Potency [14] 7.94 µM
